Reference: article PMC4552634, “A New Set of Chemical Starting Points with Plasmodium falciparum Transmission-Blocking Potential for Antimalarial Drug Discovery” (PLoS ONE, 2015)
Hit rate of the full screen: of about 13,000 compounds, about 3,200 (25%) showed an effect of 50% or more. The list shows a part of the results.

Tested on: P. falciparum stage V gametocytes
Design: BacTiter-Glo ATP luminescence viability of purified stage V gametocytes in 384-well plates, per cent inhibition versus DMSO
Settings: 48 h, 5 µM; inhibitor

In order of falling “% Inhibition” value:
1. Cc1cc(N)c2cc(NC(=O)/C=C/c3ccccc3Cl)ccc2n1 [TCMDC-139459]  113.2%
2. Cc1cc(N)c2cc(NC(=O)/C=C/c3ccc([N+](=O)[O-])cc3)ccc2n1 [TCMDC-139335]  102.5%
3. COc1ccc2ncc(F)c(CCN3CCC4(CC3)COC(c3cc5c(cn3)OCCO5)=N4)c2n1 [TCMDC-135741]  93.18%
4. CC1(C)CNCc2cc(NC(=O)/C=C/c3ccc(Cl)cc3)ccc21 [TCMDC-141909]  92.59%
5. Cc1cc(N)c2cc(NC(=O)/C=C/c3ccccc3)ccc2n1 [TCMDC-139337]  92.06%
6. O=C(NCc1ccccc1)c1ncn(CCCN2CCC(N3CCCC3)CC2)c1-c1ccc(Cl)c(Cl)c1 [TCMDC-135228]  91.41%
7. Cc1ccc(C)c(NC(=O)CC2C(=O)N(c3ccccc3)C(=S)N2Cc2ccco2)c1 (centres unmarked) [TCMDC-124000]  88.68%
8. COc1ccc2ncc(F)c(CCN3CCC(NCc4cc(F)c5c(c4)OCCO5)CC3)c2n1 [TCMDC-135849]  84.79%
9. CN1Cc2cc(NC(=O)/C=C/c3ccccc3Cl)ccc2C(C)(C)C1 [TCMDC-139315]  78.19%
10. O=C(Nc1ccccc1)c1nn(CCCN2CCC(N3CCCC3)CC2)cc1-c1ccc(Cl)c(Cl)c1 [TCMDC-141727]  76.09%
11. O=C(NCc1ccccc1)c1nn(CCCN2CCC(N3CCCC3)CC2)cc1-c1ccc(Cl)c(Cl)c1 [TCMDC-141728]  73.12%
12. Cc1ccc(S(=O)(=O)n2nccc2-c2c(-c3ccc(Cl)cc3)noc2C)cc1 [TCMDC-124500]  65.37%
13. Cc1onc(-c2ccc(Cl)cc2)c1-c1ccnn1S(=O)(=O)c1ccc(Cl)cc1 [TCMDC-123770]  63.51%
14. O=C(Nc1ccccc1)Nc1cccc(-c2nn3c(OCC4CCCCN4)cccc3c2-c2ccncc2)c1 (centres unmarked) [TCMDC-135465]  63.4%
15. CCCCC(N)COc1cccc2c(-c3ccncc3)c(-c3cccc(NC(=O)Nc4ccccc4)c3)nn12 (centres unmarked) [TCMDC-135537]  58.08%
16. COc1ccc2ncc(F)c(CCN3CC(O)C(CNCc4ccc5c(c4)OCCO5)C3)c2n1 (centres unmarked) [TCMDC-136518]  55.46%
17. COc1ccc2ncc(F)c(CCN3CC(O)C(CNCc4ccccc4)C3)c2n1 (centres unmarked) [TCMDC-136498]  50.66%
18. CN(Cc1ccccc1)C(=O)c1nn(CCCN2CCC(N3CCCC3)CC2)cc1-c1ccc(Cl)c(Cl)c1 [TCMDC-141730]  45.58%
19. O=C(Nc1ccccc1)Nc1cccc(-c2nn3c(OCCN4CCCC4)cccc3c2-c2ccncc2)c1 [TCMDC-135539]  44.29%
20. COc1ccc2ncc(F)c(CCN3CC(O)C(CNCc4ccc5ccccc5c4)C3)c2n1 (centres unmarked) [TCMDC-136528]  43.95%
21. Cc1cc(C(=O)NCc2ccc(-c3c(C)noc3C)cc2)n(-c2ccc(Cl)cc2)n1 [TCMDC-133781]  35.85%
22. COc1cc(C)nc2ccc(NC(=O)c3cc([N+](=O)[O-])cc([N+](=O)[O-])c3)cc12 [TCMDC-139382]  32.9%
23. CCc1cc(CNC2CCN(CCc3c(F)cnc4ccc(OC)nc34)CC2)cc2c1OCCO2 [TCMDC-136290]  31.48%
24. COc1ccc2ncc(F)c(CCN3CCC(NCc4cc(Br)c5c(c4)OCCO5)CC3)c2n1 [TCMDC-136211]  30.05%
25. COc1cc(NC(=O)c2nn(CCCN3CCC(N4CCCC4)CC3)cc2-c2ccc(Cl)c(Cl)c2)cc(OC)c1OC [TCMDC-141725]  29.9%
26. CC1(C)CN2CCCC2c2cc(NC(=O)/C=C/c3ccccc3Cl)ccc21 (centres unmarked) [TCMDC-139348]  26.85%
27. COc1cc(C(=O)NCc2nn(CCN3CCC(N4CCCC4)CC3)cc2-c2ccc(Cl)c(Cl)c2)cc(OC)c1OC [TCMDC-141966]  24.89%
28. O=c1ccc2ncc(Cl)c3c2n1CC3CN1CCC(NCc2cc3c(cn2)OCCO3)CC1 (centres unmarked) [TCMDC-135967]  20.98%
29. COc1ccc2ncc(F)c(CCN3CCC(NCc4cc(C)c5c(c4)OCCO5)CC3)c2n1 [TCMDC-136209]  19.66%
30. COc1ccc2ncc(F)c(CCN3CCC(NCc4cc(OC)c5c(c4)OCCO5)CC3)c2n1 [TCMDC-135509]  17.67%
31. COc1ccc2ncc(F)c(CCN3C[C@H](CNCc4cc(C#N)c5c(c4)OCCO5)[C@H](O)C3)c2n1 [TCMDC-136275]  16.8%
32. Fc1cc(Cl)ccc1Nc1ccnc2cc(-c3scnc3CNCCN3CCOCC3)ccc12 [TCMDC-138442]  15.08%
33. COc1ccc2ncc(F)c(CCN3CC(O)C(CNCc4ccc(F)cc4)C3)c2n1 (centres unmarked) [TCMDC-136527]  13.85%
34. CC(C)(CNC(=O)[C@@H]1CCCN(CCOc2ccc(F)c(F)c2)C1)c1nc(-c2ccc(Cl)c(O)c2)c(-c2ccncc2)[nH]1 [TCMDC-141137]  11.15%
35. COc1ccc2ncc(F)c(CCN3CC(O)C(CNCc4ccc5oc(=O)ccc5c4)C3)c2n1 (centres unmarked) [TCMDC-136499]  11.09%
36. O=C(Cc1cc(F)cc(F)c1)NC1CCN(c2ccnc3cc(Cl)ccc23)C1 (centres unmarked) [TCMDC-133667]  8.938%
37. N[C@@H](COc1cccc2c(-c3ccncc3)c(-c3cccc(NC(=O)Nc4ccccc4)c3)nn12)c1ccccc1 [TCMDC-135512]  8.625%
38. C/C=C1\CN2CC[C@H]1C[C@@H]2[C@@H](O)c1ccnc2ccc(O)cc12 [TCMDC-138273]  7.487%
39. O=c1c2ccc(Sc3ccccn3)cc2n(-c2ccccc2)c2cc(Sc3ccccn3)ccc12 [TCMDC-137528]  7.065%
40. NC(N)=NC(=O)Nc1cc(F)c(Cl)c(Cl)c1 [TCMDC-137462]  6.486%
41. Nc1cccc(C=CC(=O)Nc2ccnc3ccccc23)c1 [TCMDC-139290]  5.125%
42. NC1=NC(c2ccccc2)(c2ccccc2)C(=O)N1CCCCc1ccccc1 [TCMDC-136488]  3.475%
43. CC1CN(C(=O)c2sc3ccccc3c2Cl)CC(C)O1 (centres unmarked) [TCMDC-125225]  2.721%
44. CCOc1cc(C(=O)Nc2cccnc2)ccc1-c1nc2cc(Cl)c(Cl)cc2[nH]1 [TCMDC-140059]  1.839%
45. COc1cc(NC(=O)N2CCOC(CCN3CCC4(CCc5ccccc54)CC3)(c3ccc(Cl)c(Cl)c3)C2)cc(OC)c1 (centres unmarked) [TCMDC-135338]  -0.7672%
46. CCOc1ccccc1C=CC(=O)Nc1ccc2nc(N3CCN(C)CC3)cc(C)c2c1 [TCMDC-123801]  -1.147%
47. Fc1cccc(COc2ccc(Nc3ncnc4sc(C#Cc5ncc[nH]5)cc34)cc2Cl)c1 [TCMDC-135407]  -1.353%
48. Cc1nc2nc(N)nc(N)c2c(C)c1Cc1ccccc1I [TCMDC-137243]  -2.242%
49. CCN1CCN(c2cc(C)c3cc(NC(=O)c4cc(OC)cc(OC)c4)ccc3n2)CC1 [TCMDC-125575]  -6.076%
50. CC1(C)N=C(N)N=C(N)N1OCCCOc1ccc(N)cc1 [TCMDC-131698]  -10.87%
51. O=C(C=Cc1ccccc1)Nc1ccc(C#CC=Cc2ccc(NC(=O)C=Cc3ccccc3)cc2)cc1 [TCMDC-125718]  -11.21%
52. CCc1c(C)nc(-n2nc(C)cc2NC(=O)CCc2ccccc2)[nH]c1=O [TCMDC-124934]  -11.5%
53. COc1cc(C)nc2ccc(NC(=O)Nc3ccc([N+](=O)[O-])cc3C)cc12 [TCMDC-139395]  -13.54%
54. CCCCCNc1nc2nc(N)nc(N)c2nc1-c1ccccc1 [TCMDC-141983]  -14.59%
55. CCOC(=O)C1CCN(CCOc2cc(NC(=O)/C=C/c3ccccc3Cl)ccc2Br)CC1 [TCMDC-140963]  -16.5%
56. O=C(NCc1ccc2c(c1)OCO2)c1nn(CCN2CCC(N3CCCC3)CC2)cc1-c1ccc(Cl)c(Cl)c1 [TCMDC-141908]  -16.74%
57. O=C(NCc1ccccc1)NC(CCCN1CCC(Oc2cccc(Cl)c2)CC1)c1ccc(Cl)c(Cl)c1 (centres unmarked) [TCMDC-141903]  -17.97%
58. O=C(/C=C/c1ccc(Cl)cc1)Nc1ccc2nc(CN3CCCC3)ccc2c1 [TCMDC-135629]  -22.56%
59. O=C(Nc1ccccc1)Nc1cccc(-c2cc(CNCCc3ccccc3)sc2-c2ccncc2)c1 [TCMDC-135632]  -27.66%
60. COc1cccc(C2(c3cccc(OC)c3)N=C(N)N(CCCc3ccccc3)C2=O)c1 [TCMDC-136492]  -28.16%
61. Nc1ncnc2cc(-c3cccc(NC(=O)Nc4ccccc4)c3)sc12 [TCMDC-135255]  -37.99%
62. O=C(Nc1ccc(C(=O)Oc2cccc3ccccc23)cc1)N[C@@H](Cc1ccc(O)cc1)C(=O)NC1CCN(Cc2ccc(O)cc2)C1 (some centres unmarked) [TCMDC-135360]  -40.07%
63. COc1cc(NC(=O)c2nn(CCCN3CCC4(CC3)C(=O)NCN4c3ccccc3)cc2-c2ccc(Cl)c(Cl)c2)cc(OC)c1OC [TCMDC-141726]  -40.66%
64. O=C(/C=C/c1ccccc1Cl)Nc1ccc(Br)c(OCCN2CCCCC2)c1 [TCMDC-140959]  -53.57%
65. Cc1noc(C)c1S(=O)(=O)N(C)Cc1ccc(-c2ccc(Cl)cc2)o1 [TCMDC-125303]  -57.93%
66. Cc1cc(C)c(-c2n[nH]c3c2C(c2cccc(Cl)c2)N(Cc2ccco2)C3=O)c(O)c1 (centres unmarked) [TCMDC-125307]  -65.67%
67. CN1CCN(Cc2cc3cc(NC(=O)/C=C/c4ccc(Cl)cc4)ccc3s2)CC1 [TCMDC-135631]  -73.77%
68. O=C(Nc1cccc(-c2nn3ccccc3c2-c2ccnc(Nc3cccc(C(F)(F)F)c3)n2)c1)c1c(F)cccc1F [TCMDC-135527]  -78.64%
